Laboratory results taken from the supplement of paper PMC9694430.

Tests used:
Assay in all cases: thermal shift delta Tm vs DMSO control; higher = stronger stabilization (binding)
Settings in all cases: 12.5 µM; protein concentration 2 µM
LOC_OS04G57630-cb004 = tested on: LOC_OS04G57630-cb004
In short: (§1)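 Purified, E. coli-expressed rice kinase domain constructs were tested by differential scanning fluorimetry in 96-well plates: 19.5 μl of 2 μM kinase in 100 mM potassium phosphate pH 7.5, 150 mM NaCl, 10% glycerol, 5 × SYPRO Orange, plus compound in DMSO. Fluorescence was read from 25°C to 95°C at 0.05°C/s. Melting temperatures came from Boltzmann fits, and the shift is the triplicate mean relative to protein with DMSO alone.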

LOC_OS05G07850-cb002 = tested on: LOC_OS05G07850-cb002
In short: as §1

LOC_OS05G16824-cb004 = tested on: LOC_OS05G16824-cb004
In short: as §1

LOC_OS05G28520-cb001 = tested on: LOC_OS05G28520-cb001
In short: as §1

LOC_OS05G30820-cb001 = tested on: LOC_OS05G30820-cb001
In short: as §1

LOC_OS05G43570-cb004 = tested on: LOC_OS05G43570-cb004
In short: as §1

LOC_OS06G16330-cb003 = tested on: LOC_OS06G16330-cb003
In short: as §1

LOC_OS06G22820-cb001 = tested on: T1, LOC_OS06G22820-cb001
T1 sequence (whole entry): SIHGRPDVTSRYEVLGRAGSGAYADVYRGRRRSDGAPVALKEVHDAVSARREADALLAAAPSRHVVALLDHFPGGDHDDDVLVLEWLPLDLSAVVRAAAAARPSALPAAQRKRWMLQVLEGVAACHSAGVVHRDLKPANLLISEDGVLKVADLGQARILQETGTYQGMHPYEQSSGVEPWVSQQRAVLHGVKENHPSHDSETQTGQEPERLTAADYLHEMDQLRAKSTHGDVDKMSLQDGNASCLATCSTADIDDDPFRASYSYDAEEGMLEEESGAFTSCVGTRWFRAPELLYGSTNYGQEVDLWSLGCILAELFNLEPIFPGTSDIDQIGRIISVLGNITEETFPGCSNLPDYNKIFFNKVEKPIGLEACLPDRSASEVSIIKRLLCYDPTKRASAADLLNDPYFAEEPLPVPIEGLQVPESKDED
In short: as §1

LOC_OS07G06570-cb004 = tested on: LOC_OS07G06570-cb004
In short: as §1

LOC_OS07G07230-cb001 = tested on: LOC_OS07G07230-cb001
In short: as §1

Sequence of LOC_OS06G16330-cb003 (as listed by the source): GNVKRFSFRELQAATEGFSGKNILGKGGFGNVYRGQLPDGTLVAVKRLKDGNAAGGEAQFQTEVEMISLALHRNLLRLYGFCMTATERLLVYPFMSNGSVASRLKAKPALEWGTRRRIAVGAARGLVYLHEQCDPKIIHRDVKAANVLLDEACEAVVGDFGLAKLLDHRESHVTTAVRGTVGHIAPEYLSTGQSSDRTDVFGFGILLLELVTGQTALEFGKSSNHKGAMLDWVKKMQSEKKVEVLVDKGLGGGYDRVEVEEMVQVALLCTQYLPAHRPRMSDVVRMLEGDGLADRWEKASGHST

| Compound | thermal shift delta Tm (LOC_OS04G57630-cb004) [°C] | thermal shift delta Tm (LOC_OS05G07850-cb002) [°C] | thermal shift delta Tm (LOC_OS05G16824-cb004) [°C] | thermal shift delta Tm (LOC_OS05G28520-cb001) [°C] | thermal shift delta Tm (LOC_OS05G30820-cb001) [°C] | thermal shift delta Tm (LOC_OS05G43570-cb004) [°C] | thermal shift delta Tm (LOC_OS06G16330-cb003) [°C] | thermal shift delta Tm (LOC_OS06G22820-cb001) [°C] | thermal shift delta Tm (LOC_OS07G06570-cb004) [°C] | thermal shift delta Tm (LOC_OS07G07230-cb001) [°C] |
| --- | --- | --- | --- | --- | --- | --- | --- | --- | --- | --- |
| CCNc1nc(Nc2cc(F)c(C(=O)N3CCOCC3)cc2OC)ncc1C(F)(F)F | 0 | 3.03 | 1.21 | 0.71 | 0.46 | 0.26 | 0.76 | 0.28 | 0.96 | -0.16 |
| C=CC(=O)Nc1cc(Nc2nccc(-c3cn(C)c4ccccc34)n2)c(OC)cc1N(C)CCN(C)C [Osimertinib (AZD9291)] | 0.2 | 13.5 | -1.95 | 0.53 | 0.54 | 0.3 | 5.5 | 0.25 | 1.03 | 0.47 |
| Nc1nccc(Oc2ccc3c(C(=O)Nc4cccc(C(F)(F)F)c4)cccc3c2)n1 | 0.43 | -1.62 | -1.01 | 0.93 | 0.73 | 0.58 | 0 | 0.99 | 1.61 | 0.15 |
| N#CC1(c2ccc(NC(=O)c3cccnc3NCc3ccncc3)cc2)CCCC1 [Apatinib] | 0.34 | 0.8 | -5.15 | 0.2 | 0.66 | 0.51 | -0.32 | 0.38 | 1.2 | 0.05 |
| CNC(=O)c1cc(Oc2ccc(NC(=O)Nc3cc(C(C)(C)C)nn3-c3ccc4ncccc4c3)c(F)c2)ccn1 [Rebastinib (DCC-2036)] | 10.4 | 14.3 | 0.76 | 0.81 | 1.05 | 0.62 | 10 | 0.59 | 0.44 | -0.15 |
| Cn1nccc1Nc1nccc(-c2ccn([C@H](CO)c3ccc(Cl)c(F)c3)c(=O)c2)n1 | 0.08 | 2.78 | -3.01 | 1.03 | 0.26 | 0.16 | 0.19 | 0.56 | 1.22 | 0.87 |
| Cc1cnc(NC(=O)Nc2cc(Br)c(C)cc2OC[C@@H]2CNCCO2)cn1 | 0.36 | 3.74 | 5.41 | 0.03 | 0.41 | 0.24 | 0.75 | 0.22 | 0.46 | 0.19 |
| Cc1cc(F)c(Nc2ncnc3cc(OCc4ccccc4)ccc23)cc1O | -0.1 | 1.29 | -1.22 | 1.19 | 0.76 | 1.17 | -0.11 | 1.28 | 2.49 | 0.37 |
| CC(C)(CO)n1cc(C(=O)c2cncc(NC(=O)Cc3ccc(Cl)cn3)c2)c2cnc(N)nc21 | 0.34 | 5.09 | -0.67 | 0.14 | 0.02 | 0.18 | 2.22 | 0.45 | 1.47 | 0.34 |
| CN1CCN(Cc2ccc(-c3cnc4[nH]cc(-c5ccc6[nH]ccc6c5)c4c3)cc2)CC1 | 11.1 | 15.3 | 11.2 | 2.09 | 1.88 | 1.74 | 13.7 | 0.7 | 1.92 | 0.61 |
